Laboratory results taken from PubChem BioAssay AID540267 (National Center for Advancing Translational Sciences (NCATS), 2011).
Out of some 340,000 compounds screened, about 530 (0.16%) were called active. Another 2% or so got no clear call; they are omitted. Rule as the data show it: active = activity change below about -80%; inconclusive = between about -30% and that limit; inactive = weaker than that. This excerpt belongs to a sample that is enriched for actives.

Assay: Small Molecules that selectively kill Giardia lamblia: qHTS;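 also: parasites exposed to compound for two days anaerobically before the ATP read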
Details: Giardia lamblia trophozoite viability; at 7.66 µM; hits give low values
In short: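 Giardia trophozoites, 100 cells per well, were exposed to compounds for 48 hrs at 37 deg C under anaerobic conditions; viability was then read as ATP content by bioluminescence after 15-30 min at room temperature.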
% is scaled to controls: 0 for no effect and ±100 for the full control effect.

Row | Compound | activity change
1 | O=C(Nc1cccc(Cl)c1)c1cc(S(=O)(=O)N2CCCCC2)c[nH]1 | -28.5% (inactive)
2 | O=C1C[C@@H](c2ccc3ccccc3c2)N1S(=O)(=O)c1ccccc1[N+](=O)[O-] | 0.869% (inactive)
3 | Cc1ccc(C(=O)N2CCN(C3CCCCC3)CC2)s1 | 2.7% (inactive)
4 | CCCCCCC1(C)NC(c2ccc3c(c2)OCO3)=CC(c2ccccc2O)N1 (stereo not drawn) | -22.5% (inactive)
5 | Brc1nc2ncnc(NCc3ccco3)c2[nH]1 | -4.89% (inactive)
6 | CCOc1ccc(N(C)Cc2cc(=O)oc3ccc(OC)cc23)cc1 | 0.548% (inactive)
7 | CC1(C(=O)NCCc2c[nH]c3ccccc23)C=CC2(CCCCC2)N1C(=O)c1ccccc1 (stereo not drawn) | 17.9% (inactive)
8 | OCCNc1ncnc2oc(-c3ccco3)c(-c3ccco3)c12 | -2.77% (inactive)
9 | O=C(Nc1cccc2cccnc12)C(F)(F)F | 11.7% (inactive)
10 | CC(=O)c1cccc(NC(=O)C2COc3ccccc3O2)c1 (stereo not drawn) | 3.94% (inactive)
11 | CC1(C)c2[nH]c3ccccc3c2C[C@H]2C(=O)N(N)CC(=O)N21 | -11.4% (inactive)
12 | O=C1C2C(c3ccccc3)CC=CC2C(c2ccoc2)N1Cc1ccccc1 (stereo not drawn) | -9.66% (inactive)
13 | N/C(=N\OC(=O)Cc1ccccc1[N+](=O)[O-])c1ccc(Br)cc1 | -8.48% (inactive)
14 | C/C(CC(=O)Nc1ccc(C)cc1C)=N\NC(=O)C(C)C | -14.4% (inactive)
15 | CC(C)C(C)NC(=O)COc1nc2ccccc2nc1N(C)C1CCCCC1 (stereo not drawn) | 0.279% (inactive)
16 | COc1ccc(CCn2c3c(c(=O)[nH]c2=S)CN(C(C)C)CN3)cc1OC | -2.67% (inactive)
17 | CCN(CC)c1nc(C#N)nc(OC)n1 | -9.05% (inactive)
18 | CN(c1ccccc1)S(=O)(=O)c1cccc(NC(=O)Cc2c(F)cccc2Cl)c1 | 6.09% (inactive)
19 | CCOC(=O)c1cc(OC(=O)c2ccccc2Cl)n(-c2ccccc2)n1 | 20.6% (inactive)
20 | CS(=O)(=O)N(Cc1ccc(Cl)cc1)c1ccc(C(=O)NCCSCc2ccco2)cc1 | 4.68% (inactive)
21 | COc1ccc(C2CC(O)(c3ccccc3)Oc3cc(C)cc(C)c32)cc1 (stereo not drawn) | -2.28% (inactive)
22 | c1ccc2c(C[n+]3csc4ccccc43)cccc2c1 | 3.49% (inactive)

Row | Compound | activity change
23 | Cc1cc(C)cc(OCC(=O)Nc2cc(NC(=O)COc3cc(C)cc(C)c3)cc(C(=O)O)c2)c1 | -12.2% (inactive)
24 | CCCCN(C1CCS(=O)(=O)C1)S(=O)(=O)c1ccc(C(C)C)cc1 (stereo not drawn) | -8.89% (inactive)
25 | Cc1n[nH]c(C)c1S(=O)(=O)N1CCCC(C(=O)NCC2COc3ccccc3O2)C1 (stereo not drawn) | 1.3% (inactive)
26 | CCC1(C)Cc2c(sc3[nH]c(=S)n(Cc4ccccc4)c(=O)c23)CO1 (stereo not drawn) | -14.6% (inactive)
27 | COc1ccc(OCCn2ccnc2C)cc1 | 8.15% (inactive)
28 | COc1cccc(/C=N\Nc2nncc(-c3ccccc3)n2)c1 | 5.7% (inactive)
29 | CC1CC(C)CN(c2oc(-c3ccc(OCc4ccc(Cl)cc4)cc3)nc2C#N)C1 (stereo not drawn) | 25.3% (inactive)
30 | O=C(Nc1cccc(O)c1)c1ccc(C(=O)c2ccccc2)o1 | -8.06% (inactive)
31 | COC(=O)C1=C(C)N(C)C(=S)NC1c1ccccc1 (stereo not drawn) | -6.21% (inactive)
32 | O=[N+]([O-])c1cccc(/C=N/Nc2ncc(Br)cn2)c1 | 23.3% (inactive)
33 | COc1ccc(C2NC(=O)N(C)C(C)=C2[N+](=O)[O-])cc1 (stereo not drawn) | 22.3% (inactive)
34 | O=C(c1cccc(F)c1)N1CCN(c2ccc([N+](=O)[O-])c(N3CCCCC3)c2)CC1 | 5.61% (inactive)
35 | CC(C)Cc1nnc(NC(=O)CCc2ccccc2)s1 | -6.99% (inactive)
36 | COc1cccc(C(=O)c2sc3nc(-c4ccccc4)cc(C(F)(F)F)c3c2N)c1 | 4.39% (inactive)
37 | CC(C)C(NC(=O)C1CCC(C(C)(C)C)CC1)C(=O)NCCCN1CCCCC1 (stereo not drawn) | -2.26% (inactive)
38 | COc1ccc(C2Nc3ccc(NC(=O)COC(C)=O)cc3C(=O)N2Cc2ccccc2)cc1COc1ccc(NC(C)=O)cc1 (stereo not drawn) | 26.7% (inactive)
39 | CC(=O)Nc1ccc(S(=O)(=O)N2N=NC3C2C2CC4C3(CN(C(=O)OC(C)(C)C)S4(=O)=O)O2)cc1 (stereo not drawn) | -7.9% (inactive)
40 | NC(=O)c1ncn([C@@H]2O[C@H](CN=C3NS(=O)(=O)c4ccccc43)[C@@H](O)[C@H]2O)n1 | -14.2% (inactive)
41 | COc1cc(SC)ccc1C(=O)N(Cc1ccccc1)c1ccccc1 | -27.1% (inactive)
42 | Cc1nnc(SC(C(=O)Nc2cc(Cl)cc(Cl)c2)c2ccccc2)[nH]c1=O (stereo not drawn) | 24.1% (inactive)
43 | O=S(=O)(Nc1cccc2cccnc12)c1cccc2cccnc12 | -17.9% (inactive)
44 | N/C(=N/O)c1cccn1Cc1ccccc1[N+](=O)[O-] | -2.12% (inactive)

Row | Compound | activity change
45 | O=C(O)C1CCC(CNS(=O)(=O)c2ccc(Br)cc2)CC1 (stereo not drawn) | 18.6% (inactive)
46 | CC(=O)N1CCc2c(sc(NC(=O)CCS(=O)(=O)c3ccccc3)c2C#N)C1 | -1.29% (inactive)
47 | COc1ccc(S(=O)(=O)Nc2cccc3cccnc23)c(N)c1 | -6.45% (inactive)
48 | C/[N+]([O-])=C\c1ccc([N+](=O)[O-])o1 | -92.7% (active)
49 | O=C(CN1C(=O)NC2(CCCCCC2)C1=O)NCc1cccs1 | -9.8% (inactive)
50 | COc1ccc(C2/C=C\CN(C(=O)c3ccc(C)cc3)C(Cc3ccccc3)C(=O)N2Cc2ccc(F)cc2)cc1 (stereo not drawn) | 28.8% (inactive)
51 | COC(=O)C1=C(C(=O)c2ccc(C)cc2)C(c2ccccc2)n2nnnc2N1 (stereo not drawn) | 2.03% (inactive)
52 | Oc1ccc(Br)cc1C1C=C(c2ccc3c(c2)OCO3)NC(c2ccc(Cl)cc2)N1 (stereo not drawn) | -6.54% (inactive)
53 | COC(=O)CCc1ccccc1S(=O)(=O)N(CCC(=O)OC)Cc1ccccc1 | 9.42% (inactive)
54 | Cc1ccc(-c2ccc(=O)n(Cc3ccc(F)cc3Cl)n2)cc1 | -0.457% (inactive)
55 | COc1ccc(S(=O)(=O)N2CCN(CC(=O)N3c4ccccc4CC3C)CC2)cc1OC (stereo not drawn) | -6.14% (inactive)
56 | Cn1c(-c2ccco2)nc2cc3ccccc3cc21 | -82.6% (active)
57 | O=C(Nc1cc(S(=O)(=O)N2CCCCC2)ccc1Cl)C1COc2ccccc2O1 (stereo not drawn) | 9.58% (inactive)
58 | O=C(Cc1c(F)cccc1Cl)Nc1ncc([N+](=O)[O-])s1 | -90.9% (active)
59 | NS(=O)(=O)c1ccc(NC(=O)CSc2nnc3c(n2)[nH]c2ccccc23)cc1 | -21.1% (inactive)
60 | NC(CSC1(c2ccccc2)c2ccccc2-c2ccccc21)C(=O)O (stereo not drawn) | -0.132% (inactive)
61 | COc1ccccc1Nc1cc(C(=O)NCCCN(C)C2CCCCC2)c2ccccc2n1 | -11.5% (inactive)
62 | O=C(ON=C1CCN(S(=O)(=O)c2ccccc2)CC1)c1ccc(Cl)cc1 | -18% (inactive)
63 | CN(CC(=O)Nc1ccc(OC(F)(F)F)cc1)C(=O)C1CCC1 | 29.9% (inactive)
64 | O=C(c1ccco1)N(Cc1cccs1)c1ccc(O)cc1 | -7.42% (inactive)
65 | CC(=O)c1c(C)n([O-])c2ccccc2[n+]1=O | -80.7% (active)
66 | CN(c1ccc2nc3ccccc3c(=O)n2n1)C1CCCCC1 | -82.4% (active)

Row | Compound | activity change
67 | O=C(Nc1cccc([N+](=O)[O-])c1)c1ccc2c(c1)OCO2 | 7.08% (inactive)
68 | CCc1ccc(OCCCn2c(CCCNC(=O)C3CCCCC3)nc3ccccc32)cc1 | -7.56% (inactive)
69 | c1ccc(-n2ncc(-c3nn[nH]n3)n2)cc1 | -10.6% (inactive)
70 | COC(=O)N/N=C/c1c[n+]([O-])c2ccccc2[n+]1[O-] | -80.1% (active)
71 | O=C(Nc1ccc(Br)cn1)c1ccc([N+](=O)[O-])cc1Cl | -28.4% (inactive)
72 | Cc1nn(CCOc2ccc(Br)cc2)c(C)c1[N+](=O)[O-] | -11% (inactive)
73 | O=C(/C=C/c1ccc([N+](=O)[O-])o1)NNC(=O)c1ccc(F)cc1 | 2.18% (inactive)
74 | COC(=O)[C@]1(C)N[C@H](c2ccc(-c3ccc(Cl)c(Cl)c3)cc2)[C@@H]2C(=O)N(C)C(=O)[C@@H]21 | -3.14% (inactive)
75 | Cc1ccccc1NCC(=O)N/N=C\c1ccc([N+](=O)[O-])s1 | -89.1% (active)
76 | O=[N+]([O-])/C=C1\CCCCCN1 | -16.8% (inactive)
77 | COC(=O)C(C)N=Cc1ccccc1 (stereo not drawn) | -3.67% (inactive)
78 | COC(=O)CSc1nnc(NC(=O)CCc2ccccc2)s1 | -28.2% (inactive)
79 | COC(=O)N/N=C/c1ccc(-c2ccc(Cl)c(Cl)c2)o1 | -7.13% (inactive)
80 | C=CCNC(=O)c1ccc2nc(-c3ccco3)c(-c3ccco3)nc2c1 | -26.3% (inactive)
81 | CCOCCCNC(=O)C(NC(=O)CNC(=O)c1ccccc1)c1ccc(OC)cc1 (stereo not drawn) | -20.4% (inactive)
82 | CC(C)C(=O)N1c2ccccc2NC2=C(C(=O)CCC2)C1c1ccc(N(C)C)cc1 (stereo not drawn) | 1.62% (inactive)
83 | Cc1nn(C(C)CC(=O)O)c(C)c1C (stereo not drawn) | 7.78% (inactive)
84 | CC/C(=C(/c1ccccc1)c1ccc(OCC[N+](C)(C)C)cc1)c1ccccc1 | 8.29% (inactive)
85 | O=[N+]([O-])c1ccc(C=NN=Cc2ccc([N+](=O)[O-])cc2)cc1 | 12.5% (inactive)
86 | COc1cc(Cl)c(C)cc1NC(=O)CSc1nnc(-c2ccco2)n1CC(C)C | 6.88% (inactive)
87 | Cc1cccc(NC(=O)c2ccc([N+](=O)[O-])o2)c1 | -85.9% (active)
88 | COc1ccc(-c2nc3c(c(SCC(=O)Nc4ccc(C(=O)O)cc4)n2)Cc2ccccc2O3)cc1 | 9.92% (inactive)
